Bioassay records from PubChem BioAssay.
KCC2 mod: modulators of human KCC2 chloride dependent transport; Q9H2X9; KCC2 cells, thallium flux FluoZin-2 fluorescence; B-score of Tl+ flux slope (higher = more flux/activation; lower = inhibition) at 10 µM; hit rate 2.2% among 190,000; AID 1456;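 active means thallium flux slope and its plate-corrected score both differing from the plate sample mean at a set confidence after two filtering rounds, in either direction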;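 further: slope of fluorescence scaled to starting intensity during 10 to 20 s after thallium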
L major viab: Leishmania major promastigote growth inhibition; hit rate 9% among 200,000; Leishmania major promastigotes, resazurin fluorescence viability; inhibition, % at 10 µM; in the data active means inhibition above about 50%;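 further: promastigotes grown with compound for 44 hours at 28 °C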
m-calpain inh: calpain II (pig) inhibition | purified calpain II, fluorogenic peptide substrate, 30 min | inhibition, % at 16 µM | hit rate 0.37% among 220,000;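 active means inhibition above about 50%, limit read from the data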
ROMK primary: human ROMK K+ channel modulation, primary screen | Tet-inducible ROMK, thallium flux fluorescence; actives lie on both sides | B-score at 10 µM | hit rate 2% among 130,000 | P48048;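 active means signal ratio slope over the read window, or its plate-corrected B-score, at least 3 SD from the plate mean, either direction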;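 further: B-score of the F/F0 ratio slope over 7 to 12 s after thallium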
WT yeast gro inh: growth inhibition of WT yeast, mitochondrial fusion screen. mitochondrial fusion phenotypic screen, WT strain. inhibition, % at 10 µM. hit rate 2.1% among 190,000. AID 1362; in the data active means inhibition above about 58%; tested in S. cerevisiae
Starred values were filed as active, the others as inactive; i = inactive; x = no result given. Most compounds without a hit are left out; they make up all but 12% or so of the library.

SMILES	KCC2 mod	L major viab	m-calpain inh	ROMK primary	WT yeast gro inh
CCCCCCOc1ccc(N2C(=O)CC(N3CCN(CCN=CC4C(=O)CC(C)(C)CC4=O)CC3)C2=O)cc1 (stereo not given)	-1.1	1	-120	-1.4	0
COc1cc(/C=C/c2nc3ccccc3s2)cc(OC)c1O	-0.55	-8	-154	-1.7	3
Cn1c(SCc2ccccc2)nnc1-c1ccco1	1.5	46	19	0.42	-4
OCCNCCCCCOc1ccc(F)cc1	x	97*	23	0.42	9
O=C(c1cccc(Cl)c1)N1CCC(=O)N(C(COCc2cccc(Cl)c2)Cc2ccccc2)CC1 (stereo not given)	-1.9	2	-2	-2.7	52
O=C(C[n+]1cc(-c2ccccc2)n2c1CCCCC2)c1ccc(Cl)cc1	-0.48	70*	23	x	12
O=C(NCC1(N2CCOCC2)CCCCC1)c1ccc(Cl)c(S(=O)(=O)NCc2ccco2)c1	x	93*	-73	x	8
Cc1cc(C)cc(NC(=S)NC2CC3CCCC(C2)N3C2CCCC2)c1 (stereo not given)	0.35	53*	0	-1.3	6
CCNc1ccc(C(=O)N/N=C/c2c(C)nn(-c3ccccc3)c2N2CCCC2)cc1[N+](=O)[O-]	-2	3	-61	1.2	4
CC(Sc1nc2cc(Cl)ccc2s1)C(=O)Nc1cccc(S(=O)(=O)N2CCOCC2)c1 (stereo not given)	-0.28	62*	1	x	25
CCCCn1c(SCC(=O)NC2CC(C)(C)NC(C)(C)C2)nc2cc(S(N)(=O)=O)ccc21	1.2	x	-3	x	x
CCOc1ccccc1NC(=O)C(OC(=O)c1ccc(O)cc1)c1ccccc1 (stereo not given)	-0.027	7	8	x	77*
O=C(O)CCC(=O)N1CCN(c2ccc(C(=O)c3ccc(F)cc3)cc2)CC1	x	-3	46	x	-3
CC(=O)Nc1cc(C(=O)OC(C(=O)c2ccccc2)c2ccccc2)ccc1C (stereo not given)	-0.25	-7	66*	0.38	-12
CC1CCN(CCOc2cc(Cl)ccc2Cl)CC1	-0.62	85*	-23	x	18
CCOc1cc(-c2nc(C)c(C(C)=O)n2O)ccc1OCC(=O)Nc1ccccc1	-0.064	-2	-19	-0.033	32
Cc1cccc(N2C(=O)c3cccc4c(N5CCCCC5)c([N+](=O)[O-])cc(c34)C2=O)c1C	0.062	89*	0	1.6	16
CCCC(C)C(=O)Nc1ccc(S(=O)(=O)Nc2nccc(C)n2)cc1 (stereo not given)	-0.13	6	-6	-0.0092	-1
COc1ccc(Nc2cc(C(=O)N3CCc4ccccc4C3)c3ccccc3n2)c(OC)c1	-1.1	56*	-75	-0.1	54
COCCCNC(=S)N(Cc1cccnc1)Cc1ccc(OC)c(OC)c1	-0.07	89*	4	0.43	-27
CC(C)=CCC/C(C)=C/COc1ccc2ccc(=O)oc2c1	0.47	-13	-3	x	61*
COc1cc(C(=O)O)c2ccccc2n1	-0.67	-7	6	-0.26	-8
COc1ccc(C(C)=O)cc1CS(=O)(=O)CC(=O)O	0.031	-11	22	0.19	1
CCOc1ccc2ccccc2c1/C=N/NC(=O)CNC(=O)C(c1ccccc1)c1ccccc1	-1.2	4	-55	-0.29	5
O=C(N/N=C\c1ccc(Cl)s1)c1cccs1	19*	7	4	-1.2	44
SMILES	KCC2 mod	L major viab	m-calpain inh	ROMK primary	WT yeast gro inh
CCOC(=O)C1=C(CNCc2ccc(C)cc2)NC(=O)NC1c1cc(C)ccc1C (stereo not given)	x	100*	40	-2.1	25
COc1cc2c(cc1OC)C1Cc3ccc(OC)c(OC)c3CN1CC2 (stereo not given)	-1.1	95*	2	x	-18
COC(=O)c1[nH]c(C)c(/C(O)=C2\C(=O)C(=O)N(CCN3CCOCC3)C2c2ccc(C)o2)c1C (stereo not given)	0.29	x	3	x	x
COc1ccc(-c2cc(=O)c3ccccc3o2)cc1	-1.1	x	-377	x	x
COc1cccc(C2NC(=O)NC(C)=C2C(=O)OCCSC)c1OC (stereo not given)	x	2	x	0.55	7
C/C(N)=C(/C#N)C(=O)CSc1nc2cc(Cl)ccc2s1	x	13	-164	0.16	32
Cc1cc(C)cc(Oc2ccc(NC(=O)C3CC=CCC3C(=O)O)cc2)c1 (stereo not given)	-0.44	-5	-8	-0.56	1
Cc1ccc(S(=O)(=O)N(C)C)cc1NC(=S)N1CCN(Cc2ccc3c(c2)OCO3)CC1	-0.97	84*	-13	0.45	-15
O=C(NC1CCCC1)c1nc2c(nnn2Cc2ccccc2Cl)c(=O)[nH]1	-1.4	-2	-12	-0.82	-2
COc1ccc(/C(C)=N/Nc2ccc(C(=O)O)cc2)cc1OC	0.0029	51*	18	1.5	-12
COc1ccc(C(=O)CSc2nc3ccccc3n2CC(=O)c2ccccc2)cc1	0.22	22	-81	x	23
CCN(CC)c1nc(N(CC)CC)[nH]c(=O)n1	0.93	9	x	0.039	x
CCOC(=O)N1CCN(CC(O)COCc2ccc(OC)c(OC)c2)CC1 (stereo not given)	-0.13	3	-1	0.13	-10
